Laboratory results: ChEMBL document CHEMBL4513216, “Probing the Open Global Health Chemical Diversity Library for Multistage-Active Starting Points for Next-Generation Antimalarials” (ACS Infect Dis, 2020)
The whole screen tested about 69,000 compounds, of which about 8,600 (12%) showed an effect of 50% or more. The list comes from a sample in which strong results are over-represented; it also holds similar structures and randomly drawn compounds.

What follows are molecules tested on Plasmodium berghei (assay: Screen against P. berghei liver stage (PbLuc), transformed with Luciferase, at 10uM). Conditions: tested at 10 uM.
Assay type: functional, HepG2
In the case of `CC(C)(CO)CCCNC(=O)NC1(c2ccccc2F)CC1`, the INHIBITION was 9.16%. With `CC(C)n1[nH]c(=O)c2c1NC(=O)CC2c1ccc(S(C)(=O)=O)cc1` (configuration not stated) the INHIBITION was -2.43%. `Cc1cc(C)nc(NCc2cc3n(n2)CCCN(C(=O)C2CCC2)C3)n1` was tested, and the INHIBITION was 13.3%. Work on `Cc1ccc(CNC(=O)c2cc(CN3CCC(O)CC3)on2)s1` yielded an INHIBITION of 13.7%. `CCOCC(O)CN1CCN(C(=O)c2cc(F)cc(F)c2)CC1` (configuration not stated) was tested, and the INHIBITION was 3.73%. With `CCc1nccn1C1CCCN(C(=O)c2ccoc2C)C1` (configuration not stated) the INHIBITION was 21.6%. Work on `c1cn(-c2cnc(C3CCNCC3)cn2)cn1` yielded an INHIBITION of 26.8%. For `CN(C)S(=O)(=O)N1CCC(c2ccncn2)CC1`, the INHIBITION was -9.32%. For `O=C(CN1CCCc2cc(F)cc(F)c21)Nc1ccc(Br)cn1`, the INHIBITION was -5.57%. `CCS(=O)(=O)NCCNC(C)(C)c1nc(C)cs1` showed an INHIBITION of -7.72%. Molecule `CC1CCCN(Cc2ccc(OCc3nccn3C)cc2)C1` (configuration not stated) has an INHIBITION of 33.3%. In the case of `O=C(COc1ccccc1)N1C[C@@H]2COC[C@]2(COc2cccnc2)C1`, the INHIBITION was 50.3%. `CO[C@H]1C(=O)N(C)C2(CCNCC2)[C@@H]1C(=O)Nc1ccccc1` showed an INHIBITION of 29%. With `Cc1ccc(-c2nc(CN3CCCC3Cn3cncn3)cs2)o1` (configuration not stated) the INHIBITION was -15.5%. `O=C(CC1CC1)N1CCO[C@H]2[C@H](OCCCn3cccn3)CC[C@@H]21` was tested, and the INHIBITION was 55%. Work on `CC(=O)N1CCN(c2cncc(C3CCNCC3)n2)CC1` yielded an INHIBITION of 16.5%. `CN1CCN(C2CCN(CCOc3ccc(F)cc3)CC2)C1=O` was tested, and the INHIBITION was 25.6%. With `CN(C)C(=O)[C@]12CCCN(CC3CC3)C[C@H]1CN(c1ccccn1)C2` the INHIBITION was 0.618%. For `CNC(=O)[C@H]1CC[C@@H]2[C@@H](CCN2c2ncccn2)O1`, the INHIBITION was 47.5%. `Cc1ccc(C(=O)N2CCCC(n3cncn3)C2)o1` (configuration not stated) showed an INHIBITION of 60.1%. With `COc1ccc(NC(C)c2nnnn2-c2ccccc2)cc1F` (configuration not stated) the INHIBITION was 54.3%. In the case of `Cc1c(Br)cccc1C(=O)NCC1CCCNC1` (configuration not stated), the INHIBITION was 42.3%. For `CCc1noc(CN(CC)C(=O)CC2C(=O)NCCN2CC(C)(C)C)n1` (configuration not stated), the INHIBITION was 13.7%. For `Cc1ccc(CC(=O)N2CC[C@@H]3CN(CCN(C)C)CCO[C@@H]3C2)cc1`, the INHIBITION was 47.8%. `CC(C)=CCC1(C(=O)O)CCCN(c2cc(N)ncn2)C1` (configuration not stated) showed an INHIBITION of 46.4%. In the case of `CCS(=O)(=O)CCSc1ccc(Br)cc1`, the INHIBITION was -59.8%. In the case of `CN1CCC(O)(CNCc2ccc(F)c(C(F)(F)F)c2)CC1`, the INHIBITION was 48.4%. `Cc1cnc(N)nc1N1CCN(CCCO)CC1` was tested, and the INHIBITION was 42.1%. `Cn1cccc1C(=O)N1CCc2c(CNS(C)(=O)=O)cncc2C1` showed an INHIBITION of -7.29%. `CSCC(C)(O)CNC(=O)c1cc(Cl)ccc1Cl` (configuration not stated) gave an INHIBITION of -21.3%. With `CC(C)n1ccc(C(=O)OCC2CC(=O)N(Cc3ccccc3)C2)n1` (configuration not stated) the INHIBITION was 1.74%. With `Cc1cc(C)c2cc(CNC(C)C)c3nn(C)c(=O)n3c2c1` the INHIBITION was 64.9%. Work on `Cc1cc(C(=O)N2CCn3cc(CN4CCOCC4)nc3C2)no1` yielded an INHIBITION of 68.4%. With `CN(Cc1ccccc1)C(=O)CN1CCCC(Cn2cncn2)C1` (configuration not stated) the INHIBITION was -25.9%. Molecule `N[C@@H]1CCN(Cc2cc(-c3ccccc3OC(F)(F)F)no2)C[C@H]1O` has an INHIBITION of -48.3%. With `CCCc1nccn1-c1ccc(C(C)O)cc1` (configuration not stated) the INHIBITION was -20.6%. `CN(C)CCn1c(=O)oc2ccc(NC(=O)CSc3ccccc3)cc21` showed an INHIBITION of 24.3%. Work on `Cc1cn2c(n1)CCC(NS(=O)(=O)c1cc(C)sc1C)C2` (configuration not stated) yielded an INHIBITION of 61.5%. In the case of `O=C(C1CCS(=O)(=O)CC1)N1CCC(c2ccc(F)cc2)C1` (configuration not stated), the INHIBITION was -9.51%. With `CCn1ccnc1CN1CCCN(C(=O)c2cc[nH]n2)CC1` the INHIBITION was -18.45%. With `Cc1cnc2n(c1=O)CC(C(=O)Nc1ccccc1Cl)CS2` (configuration not stated) the INHIBITION was -17%. With `CCOC1Sc2nnc(C)n2N=C1c1ccc(Cl)cc1` (configuration not stated) the INHIBITION was 31.8%. Work on `CCOCCN1CCN(CCC(=O)N2CCCCC2)CC1C` (configuration not stated) yielded an INHIBITION of -10.1%. Work on `COc1cccn(CC(=O)N2CCCC3(CCOCC3)C2)c1=O` yielded an INHIBITION of 40.9%. In the case of `Oc1nc(N2CCOCC2)nc2c1CCN(Cc1ccc(F)cc1)CC2`, the INHIBITION was 38.2%. For `CCN1C[C@H]2C3(CCN(S(=O)(=O)CC)CC3)CC[C@@]2(C(=O)N(C)C)C1`, the INHIBITION was 13.7%. Molecule `Cc1n[nH]cc1CNC1CCN(c2cccc(C(F)(F)F)c2)CC1` has an INHIBITION of 78.6%. With `COCc1ccc(C(=O)NS(=O)(=O)c2ccc3c(c2)CCC(=O)N3)cc1` the INHIBITION was 61.8%. `Cc1noc(C(C)C)c1C(=O)NCCCN1CCNCC1` was tested, and the INHIBITION was -18%. Work on `CCc1noc(CN(CC(=O)N2CCCCC2)c2ccc(C)cc2)n1` yielded an INHIBITION of 50.1%. For `c1cncc(NCCNC2CCCNC2)c1` (configuration not stated), the INHIBITION was 4.95%. `O=C(NCC1(COc2cnccn2)C[C@@H](O)[C@@H](O)C1)C1CCOCC1` (some centres not stated) showed an INHIBITION of -0.813%.
